In experiment [1] the target is Pantothenate synthetase (Mycobacterium tuberculosis (strain ATCC 25618 / H37Rv)) (UniProt P9WIL5). The experiment is described as follows: Coupled enzyme confirmation of inhibitors against recombinant Mtb PanC (AID 375; call rule not given here;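 further: 0% = full reaction with vehicle and 100% = no enzyme background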). The settings on record: coupled enzyme assay; at 10 µM, stronger effect = higher value.
Experiment [2] in a line: HUVEC growth inhibition – cell-based, human, primary screen (AID 575;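 active means viability at or below 30% in both replicate assays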;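 further: 100% = median of untreated cell wells with 0.1% DMSO on each plate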). The settings on record: HUVEC proliferation, CellTiter-Glo luminescence, 72 h; at 10 µM; stronger effect = lower value.
Experiment [3] is described as follows: H69AR cell proliferation blockers – human, duplicate replicates, primary screen (AID 580;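 active means viability at or under a set limit in both replicates, limit being median viability minus 3 SD, cut at about 48% in these data, passing the limit was not always enough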;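 further: 100% = mean luminescence of untreated wells and 0% = no signal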). The following applies: H69AR lung tumor cells viability, ATP luminescence, 72 h; at 10 µM; stronger effect = lower value.
Experiment [4] can be described thus: MRP1 drug-resistance reversers in H69AR cells – cell-based, doxorubicin co-treatment, pilot screen (AID 601). The settings on record: CellTiter-Glo, 72 h, at 10 µM; for differential viability (reversal): stronger effect = higher value.
Experiment [5] is described as follows: yeast transport mutant growth inhibition pilot in 384-well plates, post-Golgi transport modulator project (AID 636; in the data active means inhibition above about 31%). The following applies: absorbance 615 nm, about 18 h, stronger effect = higher value.
Experiment [6] is described as follows: growth suppression of yeast trafficking mutant, preliminary HTS, modulators of trafficking downstream of Golgi apparatus project, 1536-format plate, OD 615 nm (AID 637; in the data active means inhibition above about 30%). The settings on record: yeast transport mutant growth, absorbance 615 nm, 18 h; stronger effect = higher value.
Experiment [7] in a line: reduced viability of SK-BR-3 breast cancer cells – cell-based, 24 h, human, pilot screen (AID 572;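 active means viability at or below 10% of carrier control in both of two separate runs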;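 further: compound exposure lasted between 18 and 24 h rather than exactly 24 h; 100% = carrier-treated control wells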). The following applies: SK-BR-3 viability, CellTiter-Glo luminescence, at 10 µM, stronger effect = lower value.
The nature of experiment [8]: S. cerevisiae growth inhibition in permissive medium (OD615), pilot counter-assay for S. cerevisiae lifespan shortening project, permissive growth control (AID 705;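 active means growth inhibition above 25% in both replicates, a cutoff set 3 SD above the mean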). The following applies: OD615, 24 h, at 10 µM, stronger effect = higher value.
Experiment [9] in a line: S. cerevisiae growth inhibition in restrictive medium, OD615, pilot screen, restrictive growth control, yeast lifespan reduction project (AID 706;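 active means growth inhibition above a set limit, 3 SD over mean compound inhibition, in both replicates, cut at about 43% in these data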;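 further: modified DeaD lifespan yeast strain shifted to restrictive glucose medium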). The following applies: OD615, 48 h, at 10 µM, stronger effect = higher value.
Experiment [10] in a line: doxorubicin toxicity protection in MRP-1 cells – H69AR cells, CellTiter-Glo, duplicate, MRP-1 activator project, pilot screen (AID 807;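 active means viability increase at or above a cutoff of the median across tested compounds plus 3 SD, cut at about 8.5% in these data, passing the limit was not always enough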;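 further: compound pretreatment 18-22 h then 72 h combined with doxorubicin; 0% = doxorubicin alone and 100% = vehicle without doxorubicin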). The settings on record: H69AR viability with doxorubicin, CellTiter-Glo luminescence; at 10 µM; stronger effect = higher value. (ATP-based viability assays read luminescence as a measure of living cells.)
A short description of experiment [11]: viability of HCT116 without oncogenic beta-catenin – human colon tumor cells, pilot screen (AID 823;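 active means cell viability at or below a set limit in both duplicate runs, the limit being the all-compound median minus 4 SD, cut at about 23% in these data, passing the limit was not always enough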;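 further: 0% = wells killed by 20 µM Hyamine and 100% = untreated DMSO cell wells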). The settings on record: HCT116 beta-catenin knockout viability, CellTiter-Glo, 60 h; at 10 µM; stronger effect = lower value.
A short description of experiment [12]: viability of PTEN-null HCT116 cells – cell-based, HCT116 clonal line, CellTiter-Glo, pilot screen (AID 824;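 active means viability at or below 27.92% in each of two runs, the all-compound median minus 4 SD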;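 further: 0% = 20 µM Hyamine control and 100% = vehicle cell control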). The following applies: HCT116 PTEN-deleted viability, 60 h, at 10 µM, stronger effect = lower value.
Experiment [13] in a line: RAM pathway blockade in budding yeast – dse1pr::URA3 reporter, 5-FOA selection, pilot screen (AID 869;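 active means inhibition over a set limit, the all-compound mean plus 3 SD, in both replicate runs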;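 further: 0% = DMSO wells with no growth and 100% = 10 µM 1-NA-PP1 with full growth; RAM network block rescues cells from 5-FOA so hits raise OD615 growth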). The following applies: S. cerevisiae dse1pr::URA3 5-FOA growth, OD615, 2 d, at 10 µM, stronger effect = higher value.
[14] abbreviates: H69AR cells + 2 uM doxorubicin, measured here: viability with 2 uM doxorubicin, stronger effect = lower value.
The mark [15] stands for this setting: H69AR cells, compound alone cytotoxicity.

Inconclusive results are not listed. Activity calls are given as the source filed them.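 How the source made its calls, unless noted: active means viability loss from added drug above about 55%, and viability with drug at most 40%, in both replicates (limit read from the data, passing the limit was not always enough); inconclusive means both conditions met in only one replicate; inactive means neither replicate meets both conditions.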

Pantothenate synthetase (Mycobacterium tuberculosis (strain ATCC 25618 / H37Rv)), sequence (P9WIL5 whole entry, looked up): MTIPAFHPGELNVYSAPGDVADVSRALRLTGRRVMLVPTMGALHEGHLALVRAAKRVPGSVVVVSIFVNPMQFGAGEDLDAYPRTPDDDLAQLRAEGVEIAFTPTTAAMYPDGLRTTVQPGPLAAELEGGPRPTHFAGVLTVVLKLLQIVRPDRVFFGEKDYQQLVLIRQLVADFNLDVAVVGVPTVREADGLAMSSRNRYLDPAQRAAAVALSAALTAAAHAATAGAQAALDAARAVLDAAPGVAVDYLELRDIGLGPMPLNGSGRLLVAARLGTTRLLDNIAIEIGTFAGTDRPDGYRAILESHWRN

`Cc1cccc(-n2c(O)c(C=NCCCN3CCOCC3)c(=O)[nH]c2=O)c1C`: the inhibition is 2% (inactive) in experiment [1], 0.8% (inactive) in experiment [5] and -2.7% (inactive) in [6]. Moreover, the viability is 100% (inactive) in experiment [2], 105% (inactive) in experiment [3], 90.7% in [4] (setting [14]) and 105% in experiment [4] (setting [15]). Besides, the differential viability (reversal) in [4] (H69AR cells + 2 uM doxorubicin) is 14.8% (inactive).
Turning to `CN1CCN(c2c[nH]c(=O)[nH]c2=O)CC1`, the figures for the inhibition in [1], in [5] and in experiment [6] were 0% (inactive), -7.53% (inactive) and -6.29% (inactive), respectively. The viability is 110% (inactive) in experiment [7]; 90.6% (inactive) in experiment [2]; 96.7% (inactive) in experiment [3]; 91.6% in [4] (setting [14]); 96.7% in experiment [4] (setting [15]). Further, in [4] (H69AR cells + 2 uM doxorubicin), the differential viability (reversal) is 5.06% (inactive).
Take `C=C1CC[C@@]2(O)[C@H]3Cc4ccc(O)c5c4[C@@]2(CCN3CC2CC2)[C@H]1O5`: the inhibition in [1] was 0% (inactive); in experiment [5], -1.43% (inactive); in experiment [6], 6.83% (inactive). Besides, the viability in experiment [7] is 101% (inactive); in [2], 95.2% (inactive); in experiment [3], 110% (inactive); in experiment [4] (setting [14]) it was 95.5%; in experiment [4] (setting [15]), 110%. Also, in [4] (H69AR cells + 2 uM doxorubicin), the differential viability (reversal) was 14.7% (inactive).
Consider `CN1C[C@H](CNC(=O)OCc2ccccc2)C[C@@H]2c3cccc4c3c(cn4C)C[C@H]21`, for which the inhibition in [1] is 4% (inactive). For the same compound, the viability is 2.42% (active) in experiment [2], 66.3% (inactive) in experiment [3], 65.2% in [4] (setting [14]) and 66.3% in [4] (setting [15]). Besides, in experiment [4] (H69AR cells + 2 uM doxorubicin), the differential viability (reversal) is 1.09% (inactive).
With `O=C1c2ccccc2C(=O)N1Cc1nc2ccccc2c(=O)n1-c1ccc(Br)cn1`, the growth inhibition in experiment [8] was -8.78% (inactive); in [9], -3.02% (inactive). In addition, the viability increase in [10] is 0.3% (inactive). Besides, the viability was 98.4% (inactive) in [11] and 99.3% (inactive) in experiment [12]. In [13], the inhibition is 1.44% (inactive).
For `CC1(C)CC(=O)C=C(NCCN2CCN(C(=O)Cc3ccc(Cl)cc3)CC2)C1`, the inhibition was 2% (inactive) in [1], -0.79% (inactive) in experiment [5] and -2.06% (inactive) in [6]. Besides, the viability in experiment [2] was 109% (inactive); in experiment [3], 92.4% (inactive); in experiment [4] (setting [14]), 95.9%; in [4] (setting [15]), 92.4%. In experiment [4] (H69AR cells + 2 uM doxorubicin), the differential viability (reversal) was -3.5% (inactive).
Take `C[C@H]1CCCC(=O)CCCCCc2cc(O)cc(O)c2C(=O)O1`: the inhibition in experiment [1] was 2% (inactive); in [5] it was 0.26% (inactive); in experiment [6], -1.83% (inactive). Moreover, the viability in experiment [7] is 107% (inactive); in [3], 87.3% (inactive); in [4] (setting [14]), 110%; in [4] (setting [15]), 87.3%. The differential viability (reversal) in [4] (H69AR cells + 2 uM doxorubicin) is -23% (inactive).
For `CCOC(=O)c1c(N)n(Cc2ccco2)c2nc3ccccc3nc12`, the growth inhibition in [8] is -1.25% (inactive); in [9], 0.175% (inactive). Further, the viability increase in experiment [10] is -6.16% (inactive). In addition, the viability is 83.3% (inactive) in experiment [11] and 74% (inactive) in experiment [12]. The inhibition in experiment [13] is 1.18% (inactive).
Consider `c1ccc2c(c1)[nH]c1cnccc12`, for which the inhibition is 0% (inactive) in experiment [1], -0.78% (inactive) in experiment [5] and 0.5% (inactive) in experiment [6]. For the same compound, the viability in [7] was 100% (inactive); in experiment [2], 70.2% (inactive); in experiment [3], 83% (inactive); in experiment [4] (setting [14]), 80.7%; in experiment [4] (setting [15]), 83%. Also, in experiment [4] (H69AR cells + 2 uM doxorubicin), the differential viability (reversal) was 2.26% (inactive).
In the case of `CC(=O)[C@@]1(O)CC[C@H]2[C@@H]3CC=C4C[C@@H](O)CC[C@]4(C)[C@H]3CC[C@@]21C`, the inhibition was 0% (inactive) in experiment [1], -0.26% (inactive) in experiment [5] and 4.33% (inactive) in experiment [6]. Besides, the viability in experiment [7] is 89% (inactive); in experiment [2], 84.6% (inactive); in experiment [3] it was 89.8% (inactive); in experiment [4] (setting [14]), 84.3%; in experiment [4] (setting [15]), 89.8%. Moreover, the differential viability (reversal) in experiment [4] (H69AR cells + 2 uM doxorubicin) is 5.5% (inactive).
For `CN1CCN(C(=O)COc2ccc(-c3nc4ccccc4s3)cc2)CC1`, the growth inhibition in [8] was -5.45% (inactive); in experiment [9], 10.8% (inactive). The viability increase in experiment [10] was -4.38% (inactive). Besides, in experiment [11], the viability is 66.1% (inactive). The inhibition in [13] was 2.09% (inactive).
For `CCOC(=O)C(C)Oc1cc(C)cc2oc(=O)c3c(c12)CCCC3` (centres undefined) the same measures were -9.51% (inactive), -2.87% (inactive), -4.65% (inactive), 70.3% (inactive) and 1.43% (inactive).
As to `O=c1[nH]c2ccccc2n1CCCN1CCC(n2c(=O)[nH]c3cc(Cl)ccc32)CC1`, the results for the inhibition in experiment [1], in experiment [5] and in experiment [6] were 0% (inactive), -2.47% (inactive) and -0.17% (inactive), respectively. For the same compound, the viability is 91% (inactive) in [7]; 97.8% (inactive) in [2]; 76% (inactive) in experiment [3]; 82.5% in experiment [4] (setting [14]); 76% in experiment [4] (setting [15]). For the same compound, in experiment [4] (H69AR cells + 2 uM doxorubicin), the differential viability (reversal) is -6.47% (inactive).
Take `O=C(Cn1cc(C(=O)c2ccccc2)c2ccccc21)NCc1ccco1`: the values for the inhibition in [1], in experiment [5] and in experiment [6] were 2% (inactive), 2.47% (inactive) and 6.51% (inactive), respectively. In addition, the viability in experiment [2] is 47.3% (inactive); in experiment [3] it was 22.6% (active); in experiment [4] (setting [14]), 69.8%; in [4] (setting [15]), 22.6%. Besides, the differential viability (reversal) in experiment [4] (H69AR cells + 2 uM doxorubicin) is -47.2% (inactive).
With `CN(C)CCN=Cc1c(O)n(-c2cccc3ccccc23)c(=O)[nH]c1=O`, the inhibition is 6% (inactive) in experiment [1], -5.87% (inactive) in experiment [5] and 1.9% (inactive) in [6]. Further, the viability was 103% (inactive) in experiment [2], 105% (inactive) in experiment [3], 92.8% in [4] (setting [14]) and 105% in experiment [4] (setting [15]). Also, the differential viability (reversal) in experiment [4] (H69AR cells + 2 uM doxorubicin) is 11.9% (inactive).
`Clc1ccc(COC(Cn2ccnc2)c2ccc(Cl)cc2Cl)cc1` (centres undefined): in experiment [1], the inhibition was 2% (inactive). Moreover, the viability is 123% (inactive) in [7], 73.4% (inactive) in experiment [2], 48% in [4] (setting [14]) and 38.5% in experiment [4] (setting [15]). Also, in [4] (H69AR cells + 2 uM doxorubicin), the differential viability (reversal) was -9.47% (inactive).
As for `C[N+]1(C)[C@@H]2CC(OC(=O)[C@H](CO)c3ccccc3)C[C@H]1[C@@H]1O[C@@H]12` (some centres undefined), the inhibition in experiment [1] is 0% (inactive); in experiment [5], -2.21% (inactive); in experiment [6], 8.67% (inactive). The viability in experiment [7] was 97% (inactive); in experiment [2] it was 101% (inactive); in experiment [3], 106% (inactive); in experiment [4] (setting [14]) it was 97.7%; in experiment [4] (setting [15]), 106%. Also, the differential viability (reversal) in [4] (H69AR cells + 2 uM doxorubicin) was 8.56% (inactive).
On to `Cc1ccccc1-n1c(O)c(C=NCCN2CCOCC2)c(=O)[nH]c1=O`, for which the inhibition in experiment [1] is 2% (inactive); in experiment [5], -5.87% (inactive); in experiment [6] it was -8.41% (inactive). In addition, the viability in experiment [2] is 97.6% (inactive); in [3], 92.4% (inactive); in experiment [4] (setting [14]), 95.5%; in experiment [4] (setting [15]), 92.4%. For the same compound, the differential viability (reversal) in experiment [4] (H69AR cells + 2 uM doxorubicin) is -3.12% (inactive).
For `Cc1ccc(Cn2c(C)c3cnn(CC(=O)N4CCC5(CC4)OCCO5)c(=O)c3c2C)cc1`, the results for the inhibition in experiment [1], in experiment [5] and in experiment [6] were 0% (inactive), -0.81% (inactive) and -1.09% (inactive), respectively. For the same compound, the viability in experiment [7] is 97% (inactive); in experiment [2], 98% (inactive); in experiment [4] (setting [14]), 100%; in experiment [4] (setting [15]), 53.8%. The differential viability (reversal) in experiment [4] (H69AR cells + 2 uM doxorubicin) is -46.2% (inactive).

The term inhibition denotes the relative decrease from the control value, in per cent. In general, viability refers to a read-out of living cells in per cent, often relative to untreated cells.
